Source: PubChem BioAssay
Tau fibril FP: blocks human tau fibril formation measured by polarization | 0.39% of 280,000 active | P10636 | Potency, µM (highest dose often 57.7 µM), for inactives: at the top dose activity, negative = inhibition, hits mostly inhibitors | AID 1468 | K18 P301L tau heparin fibrillization, Alexa594 FP, 6 h; further: potency means the concentration at half of the fitted maximal effect; nearly all actives have a fitted effect of over 55% in size
Target sequence (P10636 561-689 P618L limits assumed): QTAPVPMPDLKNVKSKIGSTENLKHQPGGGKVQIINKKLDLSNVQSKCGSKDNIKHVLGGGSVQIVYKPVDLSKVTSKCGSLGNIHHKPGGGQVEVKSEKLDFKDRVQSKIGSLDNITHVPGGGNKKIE
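Human tau K18 […] P301L fragment, 15 uM unlabeled plus 0.24 uM Alexa 594-labeled tau (final), with compound and 20 uM heparin in 100 mM sodium acetate pH 7; 6 hr at 37 C, then Alexa 594 FP read.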
TexasRed fluor: Texas Red fluorescence interference in TRb-SRC2 counter-screen | TRb/SRC2 Texas Red total fluorescence interference | 0.29% of 280,000 active | Potency, µM (top dose mostly 106 µM), for the others: top-dose fluorescence change, negative = quenching | AID 1479; active means well fitted curve in either direction with a large enough effect; inconclusive means small, poorly fitted or top-dose-only effect; further: potency means the concentration at half of the fitted maximal effect
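Flags fluorescent or light-absorbing compounds by total fluorescence, S + 2P, at 555 nm excitation and 632 nm emission. Mixture: 20 nM Texas Red SRC2 peptide, 0.6 uM human TRb LBD, 1 uM T3, 5% DMSO; compound exposure 5 h at ambient temperature.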
Tau fluor counter: counter-screen for tau fibril formation inhibitors; 0.93% of 280,000 active; tau K18 P301L Alexa594 fluorescence, heparin fibrillization; Potency, µM (series often up to 57.7 µM), for inactives: top-dose activity change, negative = decrease; further: potency means the concentration at half of the fitted maximal effect; nearly all actives have a fitted effect of over 55% in size
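Human K18 P301L tau (15 uM unlabeled plus 0.24 uM Alexa 594-labeled, final) in 100 mM sodium acetate pH 7 was mixed with compound and 20 uM heparin and incubated 6 hr at 37 C.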
PNC inhibitor: blocks assembly of the perinucleolar compartment; PC3M PTB-GFP, PNC prevalence imaging, 16 h; active compounds read low; activity change (PNC), negative = inhibition, % at 10 µM; 3.1% of 140,000 active;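 active means readout at or below -70, meaning at least 70% loss of cells showing the perinucleolar compartment, a nuclear body marking cancer cells; inconclusive means readout between -30 and a set limit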;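 further: plate controls were DMSO wells for no effect and camptothecin positive control wells for full effect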
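Read-out is percentage of cells bearing a perinucleolar compartment, from automated 20x imaging of fixed, Hoechst-stained PC3M PTB-GFP cells. Cells were seeded 4 h, then exposed 16 h to compound (23 nl of library stock) in duplicate plates.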
Tau fibril ThT: tau fibrillization inhibition (ThT binding); P10636; recombinant tau K18 P301L (four-repeat tau fragment), heparin-induced fibrillization, ThT fluorescence; Potency, µM (top dose mostly 57.4 µM), without a hit: top-dose activity, negative = inhibition, most hits filed as inhibitors; 2.1% of 270,000 active; further: potency means the concentration at half of the fitted maximal effect; nearly all actives have a fitted effect of over 55% in size
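Aggregation was driven by heparin (20 uM final) acting on recombinant tau […] bearing P301L in 100 mM sodium acetate pH 7; fibrils were detected with Thioflavin T.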
TRb SRC2 PPI: disrupts binding of human TR beta to SRC2. P10828. TRbeta-SRC2 peptide binding, fluorescence polarization; receptor liganded with 1 µM T3. Potency, µM (highest dose often 106 µM), inactives show at the top dose activity change, negative = inhibition, usual class: inhibitors. 0.065% of 280,000 active;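 further: potency means the concentration at half of the fitted maximal effect; plate controls were bound peptide for no effect and peptide without receptor for full effect; nearly all actives have a fitted effect of over 50% in size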
Target sequence (P10828 whole entry, looked up): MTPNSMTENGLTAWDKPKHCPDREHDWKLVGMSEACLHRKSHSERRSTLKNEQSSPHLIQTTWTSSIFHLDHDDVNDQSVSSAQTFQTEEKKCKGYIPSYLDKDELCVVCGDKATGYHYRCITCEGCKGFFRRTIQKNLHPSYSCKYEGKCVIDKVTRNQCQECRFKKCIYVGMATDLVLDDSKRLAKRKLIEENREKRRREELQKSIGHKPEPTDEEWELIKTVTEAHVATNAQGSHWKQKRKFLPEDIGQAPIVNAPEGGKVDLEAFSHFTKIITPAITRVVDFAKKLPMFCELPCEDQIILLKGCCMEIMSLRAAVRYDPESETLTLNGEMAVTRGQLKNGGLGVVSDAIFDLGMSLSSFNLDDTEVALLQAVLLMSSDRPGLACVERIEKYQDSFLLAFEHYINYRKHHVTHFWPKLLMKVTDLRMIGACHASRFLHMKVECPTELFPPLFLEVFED
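Fluorescence polarization of 20 nM Texas Red SRC2 peptide (20-aa NR interaction domain) bound to 0.6 uM human TRb ligand-binding domain, with 1 uM T3, after 5 hr at ambient temperature; inhibition seen as decreased polarization.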
Active calls of the source: *; ? = inconclusive; . = not tested or not shown; [ ] = remark or other dose. This is a sample that favours compounds with a hit; in the whole collection about 4.6% have one here. Unless noted, the call rests on the fitted dose curve; in most records, active means well fitted curve in the direction sought with a large enough effect; inconclusive means small, poorly fitted or top-dose-only effect, or another doubt; inactive means no such curve, though single readings can be large; an effect the other way counts as inactive or inconclusive. Unless noted, on the % scale 0 is the no-effect control and ±100 the full control effect.

SMILES | Tau fibril FP | TexasRed fluor | Tau fluor counter | PNC inhibitor | Tau fibril ThT | TRb SRC2 PPI
COc1ccc(NC2=Nc3cccc4cccc2c34)cc1OC | 3% | -4% | ? | 49 | 13µM* | -10%
Cc1cc2ccccn2c1C(=O)c1cc([N+](=O)[O-])cc([N+](=O)[O-])c1 | 10% | -5% | -19% | . | -11% | 1%
COc1ccc(C(=O)NCCNc2ccccc2[N+](=O)[O-])cc1 | -5% | -11% | -13% | . | 8.9µM* | 6%
S=C(NCc1ccncc1)Nc1ccc(Cl)c(Cl)c1 | ? | -3% | -20% | -26 | 11% | -2%
NCC(c1ccccc1)c1c[nH]c2ccccc12 (stereo not given) | 8% | 1% | -2% | . | 5% | 0%
N#CC1=C2SCC(O)(c3ccccc3)N2C(=O)CC1c1ccccc1 (stereo not given) | 6% | 0% | -22% | ? | ? | -5%
Cc1cc(O)c(NC(=S)NC(=O)c2ccc(-c3ccc(Cl)cc3)o2)cc1C | ? | -27% | 7.9µM*[quencher] | 10 | 11µM* | 27%
COc1ccc(C2C(=O)N(C3CCCCC3)CC(=O)N2C2CCCC2)cc1 (stereo not given) | -12% | -2% | -9% | 57 | -9% | 1%
O=C(CSc1ccccc1)Nc1nnc(COc2ccc(Cl)cc2)s1 | ? | -5% | ? | 24 | 28µM* | -8%
Cc1cccc2cc(C#N)c(SCC(=O)N3CC(=O)Nc4ccccc43)nc12 | 5% | -6% | -19% | -85* | ? | -5%
Cc1cc(N=Cc2c(O)ccc3ccccc23)no1 | ? | ? | ? | 6 | 22µM* | 50µM*
CC(=O)/C(N=Nc1ccc2c(c1)OCO2)=C(\C)O | 5% | 3% | -14% | ? | 3.5µM* | -11%
CNNC(=S)Nc1cccc(C(F)(F)F)c1 | 5% | 0% | -17% | . | -5% | 6%
CN(C)c1ccc(SC#N)cc1 | ? | -1% | ? | . | 10µM* | 7%
CCn1c(=N)n(CCOc2ccc(Br)cc2)c2ccccc21 | 0% | -2% | 1% | . | -6% | 5%
Cc1ccc(-n2[nH]c(C)c(/C=N/Nc3ccc([N+](=O)[O-])cc3[N+](=O)[O-])c2=O)cc1C | 20µM* | -5% | 4.5µM*[quencher] | ? | 2.2µM* | -6%
COc1ccc(Br)cc1CNC(=O)c1ccc2c(c1)N(Cc1ccc(C)cc1)CCS2 | 1% | -4% | ? | . | 7% | -7%
Cc1cc(C)c(S(=O)(=O)N(CC(=O)NCc2cccnc2)C2CCCCC2)c(C)c1 | -1% | -4% | -10% | -88* | ? | -2%
CCN1/C(=C\C(=S)Nc2ccccc2)Sc2ccccc21 | ? | 0% | ? | . | 7.9µM* | 3%
COc1ccc(-n2nc([N+](=O)[O-])c(=NCc3ccco3)n2O)cc1 | 1% | 2% | -29% | . | 10µM* | -7%
Cn1cc([N+](=O)[O-])c(C(=O)Nc2cc(Oc3ccccc3)cc([N+](=O)[O-])c2)n1 | 3% | ? | ? | -125* | -13% | 15%
Cc1ccc(/C=C/C(=O)OC(C)C(=O)Nc2ccc(Cl)cn2)o1 (stereo not given) | -15% | 1% | -5% | ? | ? | 4%
COc1ccccc1N1CCN(C(=O)CCc2nnc3n(C)c(=O)c4sccc4n23)CC1 | -5% | 22µM*[quencher] | -9% | . | -10% | ?
O=C(N/N=C/c1ccncc1)c1cc(Br)ccc1OCc1ccccc1 | 12% | -2% | 1% | 20 | 4% | 10%
C=C(C(=O)c1ccccc1)C(C)C(=C)C(=O)c1ccccc1 | -20% | 2% | -14% | -21 | 28µM* | -11%
SMILES | Tau fibril FP | TexasRed fluor | Tau fluor counter | PNC inhibitor | Tau fibril ThT | TRb SRC2 PPI
Cc1cccc(NC(=O)CCc2ccc(C)o2)c1 | -1% | -1% | -14% | -80* | ? | 5%
O=Cc1ccc(-c2ccc(Cl)cc2Cl)[nH]1 | -10% | -4% | -24% | . | ? | -7%
CCCn1cnc2cc(NCc3ccc(OC)cc3OC)ccc21 | 1% | -7% | -29% | . | ? | -1%
COc1ccc(-c2cn[nH]c2-c2ccc(OCc3ccc([N+](=O)[O-])cc3)cc2O)cc1OC | ? | -2% | 7.1µM*[quencher] | . | ? | 9%
COc1ccc(NC(=O)CSc2nnc(CNC(=O)c3ccco3)n2-c2ccccc2OC)cc1 | -7% | 0% | -3% | -17 | -13% | -6%
FC(F)(F)c1cccc(NC(=S)Nc2ccc(Cl)c(Cl)c2)c1 | 22µM* | -5% | 18µM*[quencher] | . | ? | 9%
COC(=O)C(CC(=O)c1ccc(Cl)cc1)c1ccc(C)cc1 (stereo not given) | -8% | -5% | -7% | -100* | -12% | 3%
Cc1cc(=O)oc2cc(OC(C)C(=O)N3CCOCC3)ccc12 (stereo not given) | -11% | 2% | -3% | ? | 10% | -19%
COc1ccc2nc(N=NC3=C(O)CC(C)(C)CC3=O)sc2c1 | 3% | -4% | -22% | . | 16µM* | 5%
COC(=O)/C=C1\OC(c2ccccc2)=CC1=O | -10% | 1% | -1% | -13 | 25µM* | 2%
N#C/C(=C\c1ccc(N2CCOCC2)o1)C(=O)NCC1CCCO1 (stereo not given) | 3% | -3% | -12% | . | -3% | -2%
Cn1cccc1C(=O)OCC(=O)Nc1cc(C(C)(C)C)nn1-c1ccccc1 | 7% | -1% | -3% | 33 | -4% | -20%
Cc1[nH][nH]c(=O)c1C(c1ccc(-c2ccc(F)cc2)o1)c1c(C)[nH][nH]c1=O | ? | -6% | -22% | . | 7.9µM* | ?
CCOC(=O)N1CCC(N2Cc3cccc(C(=O)Nc4ccc(OC)c(OC)c4)c3C2=O)CC1 | 10% | 0% | -12% | 25 | ? | 5%
O=S(=O)(c1ccc2nc(Cc3ccccc3)[nH]c2c1)N1CCOCC1 | -2% | 0% | -6% | 25 | -10% | -7%
O=C(O)/C=C\c1ccc(O)c(O)c1 | . | -5%[53 µM] | . | . | . | 1%[53 µM]
CCOC(=O)N1CCC(Nc2c(Nc3cccc(CC)c3)c(=O)c2=O)CC1 | ? | 0% | 14µM*[quencher] | -1 | ? | -26%
C=CCn1c(=NC(=O)c2ccc(S(=O)(=O)N3CCc4ccccc4C3)cc2)sc2cc(S(N)(=O)=O)ccc21 | ? | 0% | -19% | -17 | -4% | 0%
COC(=O)Cn1c(=O)c2c(n(Cc3ccccc3)c1=O)N/C(=C/c1ccc(Br)cc1)C2=O | 9% | -7% | ? | . | 16µM* | 1%
CC1CC2(CCCCC2)Nc2ccc3ccccc3c21 (stereo not given) | 5% | -3% | -25% | 4 | ? | 0%
